ChEMBL document CHEMBL1201862, “PubChem BioAssay data set” (2004)
About 4,100 (9.3%) of roughly 44,000 sequences were called active. Cut-off read from the data, not from the text of the source: active = GI50 up to about 1.1 µM and inactive = higher. The list comes from a sample in which actives are over-represented; it also holds similar and randomly drawn sequences. Results with a measured potency or affinity are listed apart.

Each substance was assayed on MDA-MB-435.
“[Bis(aminomethyl)tetramethylenesilane]dichloropaltinum(II), CHEMBL2146205” gave a GI50 of 3.51 µM. “[Bis(aminomethyl)tetramethylenesilane]tetrachloropaltinum(IV), CHEMBL2146189” showed a GI50 of 9.02 µM. With CISPLATIN, CHEMBL11359 the GI50 was 5.96 µM. “[Bis(aminomethyl)pentamethylenesilane]dichloropaltinum(II), CHEMBL2146202” gave a GI50 of 1.31 µM. For “[Bis(aminomethyl)pentamethylenesilane]tetrachloropaltinum(IV), CHEMBL2146204”, the GI50 was 0.438 µM. With “[Bis(aminomethyl)dimethylsilane]tetrachloroplatinum(IV), CHEMBL2146190” the GI50 was 13.9 µM.
